Laboratory results from PubChem BioAssay AID1508600 (Functional Genomics Laboratory (NCATS/FGL), 2020).
Among all 53,000 sequences or so, about 3,700 (7%) were called active. The full list was thinned out, with actives kept by preference. Unmarked numbers belong to inactive results.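 The calls were made as follows: active = gene knockdowns whose robust z-score for IL-1 alpha signal is at least 2 or at most -2, so actives lie on both sides; inactive = the rest.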

Assay: Components of the Cytosolic LPS Sensing Pathway: Gene Identification via Genome-wide siRNA Screen;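 also: robust z of the log signal after scaling to non-targeting control siRNA wells of the plate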
Conditions: RAW264.7 macrophages, IL-1a HTRF, actives lie on both sides, screened at 100 nM (by protocol), cells primed 5 h with Pam3CSK4 first
Procedure, shortened: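 Supernatant IL-1a by HTRF from RAW264.7 cells primed with Pam3CSK4 (5 hours) and transfected with LipidA (24 hour) after 48h siRNA knockdown at 100 nM; cell viability checked with CellTiter-Glo.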

Sequence | z-score
GCUGCAUCUAAAGCCUUAATT against Olfr661 | 1.41
GGCAACAGUGAAAGAUGAATT against Acnat2 | 0.0608
GGAGGGACAUGAUUUUGAATT against Pfkfb2 | 2.22 (active)
GGACAAUGAGAUUCUUCUCTT against Mptx1 | -1.58
GCGAUCACUUUUCAAGUUUTT against Rnf139 | 0.0177
CCUGAUUAUUCUGAGAAAUTT against Adsl | 1
GGAUGCUGAAGUAAUAGUGTT against Tbc1d15 | 0.0714
CCUUUCUUGUGUUUACAGGTT against P2ry6 | -0.347
CCAAAUAACCUGCUACGAGTT against Ffar2 | 0.905
GGAUCACGUUUCAAACAUCTT against Mtmr12 | 0.296
GCCUAUCAGAAGCUGUUAATT against Eif2ak2 | 3.59 (active)
GCAAAGUUGGUGACGUGAUTT against Pole2 | -2.15 (active)
GCUUCUGUAAAUCCCAUAUTT against Olfr26 | -0.0814
CCACUUUCAACCUGACCGUTT against Pcdhac2 | 0.345
GCCCAAGGAGGCAUUGAUATT against Fbxo8 | -0.653
CCUUCUAGACACCAUACCCTT against Pidd1 | 0.259
GCUGGUGCUCUUCACCAUATT against Fbxw17 | -0.419
CGAGACUCUAUCUUUGUCCTT against St3gal3 | -0.785
CCAUGUUUUUAUAGCUCUUTT against Sidt2 | 1.49
GCUGUAAGGAGGAACUUCUTT against Btg1 | -1.03
GUGGAAAAUUGAAGGGACGTT against Ndufb3 | 3.69 (active)
GCGGCAACAUUCAAAGUGGTT against Itgb2l | -1.94
GGAGUAGUAGCUAUUAUAUTT against Kctd9 | 1.89
GGAUCUCGAAGUUACUGCATT against Dnajc5b | 1.77
GGAUAUGAAACACCAGAUCTT against Naip2 | -1.89
GGAAGAAACAUGUAUCAUGTT against Tff1 | 0.556
CCUACAACAGAUGUGCAGCTT against Fam222b | -1.82
GGGUGAUCGCACGAUUGAGTT against Casq2 | 0.364
GGAGCUCCUGUACGACUAUTT against Kmt5a | -1.66
GGGUGGAGAAAUUUUAAUGTT against Dse | -0.22
